Here are results for four compounds from PubChem BioAssay (Tox21).

A short description of test [1]: Nuclear factor erythroid 2-related factor 2/antioxidant responsive element (Nrf2/ARE) small molecule agonists: qHTS cell viability counter screen in human keratinocytes (AID 1919968; active = well fitted curve in the direction sought with a large enough effect in the repeat runs; an effect the other way counts as inactive or inconclusive; note: nearly all actives have a fitted effect of over 55% in size). The following applies: KeratinoSens HaCaT ARE cells viability, CellTiter-Fluor, 24 h; series mostly up to 92.4 µM. Summed up: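 In human HaCaT keratinocytes stably expressing an ARE-driven luciferase, compound exposure lasted 23 h at 37 C under 5% CO2. Viable cells are quantified with a protease-based fluorogenic reagent (CellTiter-Fluor) read 1 h after addition.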
A general note: Quantitative high-throughput screening tests each substance at several concentrations.

Test [2] is described as follows: Nuclear factor erythroid 2-related factor 2/antioxidant responsive element (Nrf2/ARE) small molecule agonists: luciferase reporter gene qHTS assay in human keratinocytes (AID 1919969). Note: nearly all actives have a fitted effect of over 35% in size. Note: potency is the fitted concentration of half-maximal effect. The following applies: KeratinoSens HaCaT ARE-luciferase, luminescence, 24 h; series mostly up to 92.4 µM.
Test [3] has as its target KiSS-1 receptor (Homo sapiens) (UniProt Q969F8). Kind of test: Human kisspeptin (KISS1R) small molecule agonists, calcium flux assay in KISS1R-HEK293 cells (AID 1920064; active = well fitted curve in the direction sought with a large enough effect in the repeat runs; an effect the other way counts as inactive or inconclusive). As to conditions: KISS1R-HEK293, calcium flux fluorescence, agonist; series mostly up to 76.8 µM. A digest of the protocol: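 Concentration-response testing used 15 concentrations in triplicate on human KISS1R-expressing HEK293 cells. Calcium-dependent fluorescence (Ex/Em 480/540) was followed kinetically for 3 min after compound transfer.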

Test [4] in a line: G protein-coupled receptor (GPCR) small molecule agonists, calcium flux assay: HEK293 wild type cell line counter screen (AID 1920065). As to conditions: HEK293 WT calcium flux, fluorescence, agonist mode; series mostly up to 57.6 µM. Summed up: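 Fluorescence intensity signals activation. After overnight (18 h) culture and a 1 h calcium dye load at 37 C, compounds are added by pin tool and the plate read at 480/540 nm for 3 min in 1 s steps.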
(In general: Calcium assays in cells follow changes in intracellular calcium, usually with a dye or a luminescent sensor.)

A short description of test [5]: p53 small molecule agonists, cell-based qHTS assay with rat liver microsomes (AID 1963578). As to conditions: HCT-116 p53RE-bla, beta-lactamase ratio, 16 h; series mostly up to 66 µM. Summed up: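 Read-out is beta-lactamase reporter fluorescence (LiveBLAzer, 2 h, room temperature, dark) in p53RE-bla cells treated 16 h at 37 C with compound, rat liver microsomes and NADPH, both 0.5 mg/mL final.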

Test [6] can be described thus: p53 small molecule agonists, cell-based qHTS assay with human liver microsomes: qHTS cell viability counter screen (AID 1963579). Note: nearly all actives have a fitted effect of over 45% in size. The following applies: p53RE-bla HCT-116 viability, ATP luminescence, 16 h, HLM; series mostly up to 66 µM. Summed up: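 Cells carrying the p53 response-element beta-lactamase reporter are treated for 16 h at 37 C with test compounds in the presence of human liver microsomes and NADPH (both 0.5 mg/mL final); ATP-based CellTiter-Glo luminescence then reports viability.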

A short description of test [7]: p53 small molecule agonists, cell-based qHTS assay with rat liver microsomes: qHTS cell viability counter screen (AID 1963580). Note: nearly all actives have a fitted effect of over 45% in size. As to conditions: p53RE-bla HCT-116 + rat microsomes, ATP viability, 16 h; series mostly up to 66 µM. A digest of the protocol: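 Cytotoxicity counter screen: intracellular ATP read by CellTiter-Glo luminescence in the p53 reporter wells. HCT-116 p53RE-bla cells were treated for 16 h at 37 C alongside rat liver microsomes and NADPH, each 0.5 mg/mL final.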

Test [8] is described as follows: p53 small molecule agonists, cell-based qHTS assay: qHTS cell viability counter screen (AID 1963581). Note: nearly all actives have a fitted effect of over 45% in size. The following applies: p53RE-bla HCT-116 viability, ATP luminescence, 16 h; series mostly up to 66 µM. A digest of the protocol:
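Luminescence from CellTiter-Glo, reflecting ATP content, serves as the cytotoxicity measure; it is taken after the 2 h reporter substrate step in HCT-116 p53RE-bla cells dosed for 16 h at 37 C.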

Test [9] in a line: p53 small molecule agonists, cell-based qHTS assay (AID 1963582; active = well fitted activation curve with a large enough effect in the signal ratio in the repeat runs, not every such curve was filed as active; the % refers to the signal ratio). The following applies: HCT-116 p53RE-bla reporter, beta-lactamase FRET ratio, 16 h; series mostly up to 66 µM. A digest of the protocol: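 After plating, p53RE-bla cells sat 5 h in the incubator; compounds or DMSO vehicle were pinned in; a 16 h incubation at 37 C followed; FRET substrate was added and, 2 h later at RT, fluorescence was measured.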

For test [10], the target named is 5-hydroxytryptamine receptor 2A (Homo sapiens) (UniProt P28223). Kind of test: 5-hydroxytryptamine receptor 2A (HTR2A) small molecule antagonists, cell-based qHTS assay (AID 1963586). Note: nearly all actives have a fitted effect of over 45% in size. As to conditions: HTR2A-CHO cells, DOI-induced calcium flux, fluorescence; series mostly up to 61.5 µM. Summed up:
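CHO cells stably expressing human HTR2A were plated for 18 h at 37 C, then loaded with calcium dye for 1 h. Compounds were preincubated 5 min at room temperature before DOI (4 nM solution) was added. Kinetic fluorescence was read for 3 min.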

The target is the same in test [11]. Kind of test: 5-hydroxytryptamine receptor 2A (HTR2A) small molecule agonists, cell-based qHTS assay (AID 1963587). Note: nearly all actives have a fitted effect of over 30% in size. The following applies: HTR2A-CHO cells, calcium flux fluorescence, agonist mode; series mostly up to 76.8 µM. Summed up: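 Kinetic calcium-flux fluorescence (2 min, 1 sec intervals) after compound addition in agonist mode. HTR2A-CHO cells were cultured 18 h, then dye-loaded 1 h at 37 C.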

The target of test [12] is Muscarinic acetylcholine receptor M1 (Homo sapiens) (UniProt P11229). Kind of test: Cholinergic receptor muscarinic 1 (CHRM1) small molecule antagonists, cell-based qHTS assay (AID 1963588). Note: nearly all actives have a fitted effect of over 40% in size. As to conditions: CHRM1-CHO antagonist mode, calcium flux fluorescence; series mostly up to 61.5 µM. Summed up:
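Compounds were tested at 15 concentrations in three independent runs. Dye-loaded CHRM1-CHO cells were exposed 5 min at room temperature before stimulation by acetylcholine added at 50nM. Intracellular calcium was read kinetically on FDSS for 3 min.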

For test [13] the target is unchanged. Kind of test: Cholinergic receptor muscarinic 1 (CHRM1) small molecule agonists, cell-based qHTS assay (AID 1963589). Note: nearly all actives have a fitted effect of over 35% in size. The following applies: CHRM1-CHO cells, agonist mode, calcium flux fluorescence; series mostly up to 76.8 µM. Summed up: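 Fluorescent calcium dye reports M1 activation in stably transfected CHO cells. Compounds, 15 concentrations, added after 1 h dye loading at 37 C; kinetic reading at 1 sec intervals.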

The nature of test [14]: cAMP Responsive Elements (CRE) small molecule agonists, cell-based qHTS assay (AID 1963590). The following applies: CRE-bla HEK293T, beta-lactamase FRET ratio, 3 h; series mostly up to 92.4 µM. Summed up: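 Compound exposure lasted 3 h at 37 C/5% CO2 in CRE-bla HEK 293T cells grown in assay medium with 10% dialyzed FBS and 25 mM HEPES. Reporter signal came from LiveBLAzer B/G FRET substrate, 2 h, room temperature.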

A short description of test [15]: cAMP Responsive Elements (CRE) small molecule antagonists, cell-based qHTS assay (AID 1963591; active = well fitted inhibition curve with a large enough effect in the signal ratio in the repeat runs, not every such curve was filed as active; the % refers to the signal ratio). The following applies: CRE-bla HEK293T, beta-lactamase FRET ratio; series mostly up to 92.4 µM. Summed up:
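Stimulation used NKH477 at a final 0.25 uM for 3 h in compound-treated CRE-bla HEK293T cells, seeded 18 h beforehand. Reporter activity was measured with LiveBLAzer B/G FRET substrate after 2 h at room temperature.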

Test [16] concerns the target Beta-2 adrenergic receptor (Homo sapiens) (UniProt P07550). Kind of test: Adrenergic beta2 receptor (ADRB2) small molecule agonists, cell-based qHTS assay (AID 1963593).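 Note: CHO cells stably overexpressing human ADRB2.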 The following applies: CHO-ADRB2 cells, cAMP HTRF, 30 min; series mostly up to 92.4 µM. A digest of the protocol:
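CHO cells stably over-expressing ADRB2 were plated overnight at 37C, then dosed with compounds plus a stimulation mix containing 100uM IBMX and 25uM Ro-20-1724 for 0.5hr at room temperature. cAMP was measured by HTRF competition, 1hr.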

Test [17] deals with D(2) dopamine receptor (Homo sapiens) (UniProt P14416). Kind of test: Dopamine D2 receptor (DRD2) small molecule agonists, cell-based qHTS assay (AID 1963594). Note: nearly all actives have a fitted effect of over 35% in size. As to conditions: HEK293-DRD2 cAMP HTRF, agonist mode, 30 min; series mostly up to 92.4 µM. Summed up: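 cAMP accumulation in DRD2-HEK293 cells measured by HTRF after 1 h detection; compounds added 10 min before NKH477 (200nM […]) forskolin-analogue stimulation, 30 min at room temperature, with Ro20-1724 present at 0.1 mM final.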

For test [18] the target is unchanged. Kind of test: Dopamine D2 receptor (DRD2) small molecule antagonists, cell-based qHTS assay (AID 1963595; active = well fitted inhibition curve with a large enough effect in the signal ratio in the repeat runs, with a control signal flat; the % refers to the signal ratio). As to conditions: HEK293-DRD2 cAMP HTRF antagonist mode; series mostly up to 92.4 µM. A digest of the protocol: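 Human DRD2 antagonist qHTS measuring cAMP by HTRF. The cells are exposed to compound for 10 min, then to NKH477 (200 nM) and quinpirole (12 nM) for 30 min at RT, with Ro20-1724 (0.1 mM) present throughout.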

For test [19], the target named is Beta-2 adrenergic receptor (Homo sapiens) (UniProt P07550). Kind of test: Adrenergic beta2 receptor (ADRB2) small molecule antagonists, cell-based qHTS assay (AID 1963592). Note: nearly all actives have a fitted effect of over 50% in size. As to conditions: CHO-ADRB2 cells, isoproterenol-stimulated cAMP HTRF ratio, 0.5 h; series mostly up to 92.4 µM. A digest of the protocol: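 Assay format: CHO-ADRB2 cells, 18-20hr seeding at 37C/5% CO2, then compound plus 1nM isoproterenol agonist mix for 0.5hr RT. Homogeneous time-resolved fluorescence cAMP detection after 1hr, expressed as 665/615 nm ratio.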

A short description of test [20]: p53 small molecule agonists, cell-based qHTS assay with human liver microsomes (AID 1963577). As to conditions: HCT-116 p53RE-bla with human liver microsomes, ratio, 16 h; series mostly up to 66 µM. Summed up:
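Compounds act here after metabolic activation: human liver microsomes and NADPH, both at 0.5 mg/mL final, were co-added to p53RE-bla cells. Incubation ran 16 h at 37 C, followed by LiveBLAzer detection.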

Inconclusive results are not listed. Activity calls are given as the source filed them. Unless noted, calls come from the whole dose curve.

Chain of Muscarinic acetylcholine receptor M1 (Homo sapiens) (P11229 whole entry, looked up): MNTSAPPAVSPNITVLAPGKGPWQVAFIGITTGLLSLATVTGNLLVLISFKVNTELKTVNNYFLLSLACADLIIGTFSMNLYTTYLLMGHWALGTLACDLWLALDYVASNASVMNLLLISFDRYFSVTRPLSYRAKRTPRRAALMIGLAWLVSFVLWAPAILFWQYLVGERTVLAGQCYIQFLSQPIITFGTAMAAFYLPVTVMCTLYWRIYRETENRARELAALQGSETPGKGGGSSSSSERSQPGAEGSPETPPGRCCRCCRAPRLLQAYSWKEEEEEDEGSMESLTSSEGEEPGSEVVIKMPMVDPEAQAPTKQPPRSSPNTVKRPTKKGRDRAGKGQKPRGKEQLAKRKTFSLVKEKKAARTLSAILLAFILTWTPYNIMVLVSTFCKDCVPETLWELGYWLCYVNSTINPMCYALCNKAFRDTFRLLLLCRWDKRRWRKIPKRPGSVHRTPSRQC
Chain of D(2) dopamine receptor (Homo sapiens) (P14416 whole entry, looked up): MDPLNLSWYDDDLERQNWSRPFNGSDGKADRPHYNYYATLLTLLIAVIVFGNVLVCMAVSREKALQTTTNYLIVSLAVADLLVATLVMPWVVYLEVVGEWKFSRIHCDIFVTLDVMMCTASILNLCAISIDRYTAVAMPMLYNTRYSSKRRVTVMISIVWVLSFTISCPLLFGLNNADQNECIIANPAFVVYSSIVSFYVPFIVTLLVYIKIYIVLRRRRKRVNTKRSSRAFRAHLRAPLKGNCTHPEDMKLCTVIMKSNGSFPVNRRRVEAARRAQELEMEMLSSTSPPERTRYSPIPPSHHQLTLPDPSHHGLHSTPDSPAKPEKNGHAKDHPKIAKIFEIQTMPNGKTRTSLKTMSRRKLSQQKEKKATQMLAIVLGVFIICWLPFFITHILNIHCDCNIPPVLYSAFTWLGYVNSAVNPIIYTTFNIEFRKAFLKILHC
Chain of Beta-2 adrenergic receptor (Homo sapiens) (P07550 whole entry, looked up): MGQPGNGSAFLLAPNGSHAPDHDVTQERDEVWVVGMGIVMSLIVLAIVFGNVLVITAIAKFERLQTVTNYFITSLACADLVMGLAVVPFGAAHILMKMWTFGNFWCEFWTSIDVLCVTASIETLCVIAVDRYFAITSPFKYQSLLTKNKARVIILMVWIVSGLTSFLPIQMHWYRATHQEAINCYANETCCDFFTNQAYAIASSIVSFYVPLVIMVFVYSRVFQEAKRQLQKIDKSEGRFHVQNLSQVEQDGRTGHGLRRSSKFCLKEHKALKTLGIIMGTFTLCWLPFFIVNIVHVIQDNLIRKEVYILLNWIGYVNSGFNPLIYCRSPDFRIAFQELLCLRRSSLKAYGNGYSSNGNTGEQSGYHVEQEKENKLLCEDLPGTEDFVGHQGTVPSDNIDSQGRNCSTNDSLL
Chain of 5-hydroxytryptamine receptor 2A (Homo sapiens) (P28223 whole entry, looked up): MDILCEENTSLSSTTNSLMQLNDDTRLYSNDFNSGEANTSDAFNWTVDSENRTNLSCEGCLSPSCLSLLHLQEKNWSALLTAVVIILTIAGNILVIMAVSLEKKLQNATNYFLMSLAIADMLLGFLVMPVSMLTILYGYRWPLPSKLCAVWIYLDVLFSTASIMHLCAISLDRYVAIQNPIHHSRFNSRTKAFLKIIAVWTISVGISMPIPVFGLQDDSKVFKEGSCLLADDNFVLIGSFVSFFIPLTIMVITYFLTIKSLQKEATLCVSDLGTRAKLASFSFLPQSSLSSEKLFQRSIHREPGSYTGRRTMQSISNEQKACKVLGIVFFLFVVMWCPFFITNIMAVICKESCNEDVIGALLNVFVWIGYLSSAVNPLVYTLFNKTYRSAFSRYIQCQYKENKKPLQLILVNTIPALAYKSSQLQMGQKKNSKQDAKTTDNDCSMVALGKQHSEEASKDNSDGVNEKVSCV
Chain of KiSS-1 receptor (Homo sapiens) (Q969F8 whole entry, looked up): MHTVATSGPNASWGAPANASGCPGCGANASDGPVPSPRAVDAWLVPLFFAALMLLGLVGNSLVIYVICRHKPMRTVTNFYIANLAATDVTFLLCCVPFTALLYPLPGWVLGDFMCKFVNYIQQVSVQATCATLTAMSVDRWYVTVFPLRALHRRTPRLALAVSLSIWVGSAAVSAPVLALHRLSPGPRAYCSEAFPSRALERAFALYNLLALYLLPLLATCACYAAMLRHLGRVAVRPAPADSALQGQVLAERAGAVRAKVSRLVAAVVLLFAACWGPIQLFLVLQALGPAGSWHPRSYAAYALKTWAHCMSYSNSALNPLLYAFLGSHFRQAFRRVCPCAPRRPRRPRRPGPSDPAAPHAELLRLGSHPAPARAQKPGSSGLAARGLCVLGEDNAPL

Turning to `CC(=O)[O][Al][O]C(C)=O`, the Potency entry in test [1], in [2], in test [3], in [4], in [5] and in test [6] was “inactive” in each case. In addition, the Potency result in test [7], in test [8], in test [9], in [10], in test [11] and in test [12] was “inactive” in each case. Further, the Potency entry in [13], in test [14], in test [15], in test [16], in test [17] and in test [18] was “inactive” throughout.
On to `O=S(=O)(Oc1ccc(Cl)cc1Cl)c1ccccc1`, for which the Potency entry in test [1], in [3], in test [4], in [6], in test [7] and in test [8] was “inactive” each time. The Potency result in test [10], in test [11], in [12], in test [13], in test [14] and in test [19] was “inactive” throughout. For the same compound, in test [17], the Potency result was “inactive”. The Potency in [2] is 69.8 µM (active).
For the compound `O=C(O)[C@@H](O)[C@H](O)[C@H](O)[C@@H](O)C(=O)O`, the Potency result in test [1], in [2], in test [3], in test [4], in [20] and in test [6] was “inactive” throughout. In addition, the Potency result in test [8], in [9], in test [10], in [11], in [12] and in test [13] was “inactive” each time. In addition, the Potency entry in [14], in [15], in test [19], in test [16], in test [17] and in test [18] was “inactive” throughout.
As to `CC(=O)OC/C=C(\C)CC/C=C(\C)CCC=C(C)C`, the Potency result in [1], in test [2], in test [3], in [4], in test [6] and in test [7] was “inactive” each time. Besides, the Potency entry in test [8], in test [10], in test [11], in test [12], in test [14] and in [15] was “inactive” throughout. In addition, the Potency result in test [19], in [16], in test [17] and in test [18] was “inactive” in each case.
